# Assay outcomes from PubChem.
# Mm-Cpn inhibitor = Inhibitors of TCP-1 ring complex (TRiC) of Methanococcus maripaludis (MmCpn): qHTS | Chaperonin Mm-Cpn (Methanococcus maripaludis) | purified Mm-Cpn ATPase, ADP Transcreener TR-FRET | Potency, µM (highest dose often 76.9 µM), hits mostly inhibitors | hit rate 0.031% among 330,000; active = well fitted inhibition curve with a large enough effect; inconclusive = small, poorly fitted or top-dose-only effect; also: nearly all actives have a fitted effect of over 80% in size
#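 Quantitative HTS used 25 nM Mm-CPN and 10 uM ATP in magnesium/KCl Tris buffer, pH 7.4, with 1 mM DTT. Hydrolysis ran 30 min at 37°C; ADP was read by HTRF.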
# D3 antag = qHTS of D3 Dopamine Receptor Antagonist: qHTS. D(3) dopamine receptor (Homo sapiens), P35462. max response, negative = inhibition, %. hit rate 2.5% among 360,000. D3R cells, DiscoveRx beta-arrestin luminescence, antagonist mode; hits give low values; in the data active = max response below about -50%; inconclusive = no clear call, values can overlap the other calls
#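 Cells plated overnight at 1500 cells/well, then exposed to library compounds with dopamine controls for 90 minutes at 37 degrees C. DiscoveRx reagent added for 30–60 minutes at room temperature; luminescence read, quantitative HTS format.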
# PTAP TSG101 blk = qHTS Assay for Iinhibitors of HIV-1 Budding by Blocking the Interaction of PTAP/TSG101. AID 493005, 2010. Potency, µM (series often up to 115 µM), hits mostly inhibitors. 340,000 tested, under 10 active. Fluorescence polarization, FITC-PTAP peptide / Tsg101 binding; active = well fitted inhibition curve with a large enough effect in the main read-out, with a control signal flat, not every such curve was filed as active; inconclusive = small, poorly fitted or top-dose-only effect, or effect the other way, or a change in a side signal; inactive = no such curve, though single readings can be large or run the other way
# Target sequence (Q99816 whole entry, looked up): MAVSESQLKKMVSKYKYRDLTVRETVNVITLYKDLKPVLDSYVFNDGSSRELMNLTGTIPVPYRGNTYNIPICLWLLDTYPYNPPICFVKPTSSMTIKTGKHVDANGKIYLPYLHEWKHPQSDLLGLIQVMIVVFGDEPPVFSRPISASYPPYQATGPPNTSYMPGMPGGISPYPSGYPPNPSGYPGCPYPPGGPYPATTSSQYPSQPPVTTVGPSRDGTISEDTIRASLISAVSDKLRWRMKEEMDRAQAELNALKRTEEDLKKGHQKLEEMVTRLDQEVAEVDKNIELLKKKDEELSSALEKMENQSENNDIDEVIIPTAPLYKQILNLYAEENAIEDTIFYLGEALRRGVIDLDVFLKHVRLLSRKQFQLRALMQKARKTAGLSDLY
#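 Fluorescence polarization binding of Tsg101 binding domain (10 uM final) to FITC-labeled PTAP peptide (50 nM final) in HEPES pH 7.5 buffer with NaCl, Tween 20, EDTA, TCEP. Compounds added before peptide; binding 20 min at RT.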
# Rango complex inh = qHTS Assay for Inhibitors of Rango (Ran-regulated importin-beta cargo) - Importin beta complex formation | Potency, µM (doses to about 92.2 µM) | hit rate 0.031% among 340,000 | AID 540263, 2011 | Importin subunit beta-1 (Homo sapiens), Q14974 | Rango CFP/YFP FRET sensor + importin beta, 45 min; also: nearly all actives have a fitted effect of over 15% in size
#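 Inhibition scored from the CFP 486 nm/YFP 530 nm FRET ratio 45 min after adding 0.125 microM importin beta to 50 nM Rango biosensor preincubated 5 min with compound (room temperature, PBS with DTT, Tween-20, BSA). No-importin wells as positive control.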
# Rango release inh = qHTS Assay for Inhibitors of RanGTP induced Rango (Ran-regulated importin-beta cargo) - Importin beta complex dissociation; Snurportin-1 (Homo sapiens) + GTP-binding nuclear protein Ran (Homo sapiens) + Importin …; Biochemical FRET Rango-importin beta, RanGTP-induced dissociation; Potency, µM (doses to about 46.1 µM); hit rate 0.071% among 340,000; AID 540253, 2011; also: nearly all actives have a fitted effect of over 45% in size
#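 Rango (0.1 uM)–importin beta (0.25 uM) complex; RanGTP-RCC1 trigger; 45 min RT; CFP/YFP FRET read.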
# D3 ag = qHTS of D3 Dopamine Receptor Agonist: qHTS; D(3) dopamine receptor (Homo sapiens), P35462; D3R DiscoveRx beta-arrestin cells, luminescence, 90 min; max activation, %; hit rate 0.58% among 410,000; AID 652048, 2013; in the data active = max activation above about 30%
#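 Agonist-mode cell screen: cells plated at 1500/well and incubated overnight at 37 °C, then exposed to library compounds for 90 min at 37 °C. Detection reagent was added for 30–60 min at room temperature, and luminescence was read.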
# A number is an active result; i = inactive; ? = inconclusive; nt = no result shown. In the library only some 2.9% were active in any assay of this set; here they are far more common. Unless noted, calls follow the shape of the full dose curve.
SMILES,Mm-Cpn inhibitor,D3 antag,PTAP TSG101 blk,Rango complex inh,Rango release inh,D3 ag
COCCNCCCOc1ccc(Cl)cc1Br,i,-78,i,i,i,i
CCOc1ccc(CCNC(=O)C2Cc3ccccc3N2C(=O)CC)cc1OCC (stereo unspecified),nt,nt,nt,nt,nt,i
N#Cc1nc(-c2ccc(OCc3ccccc3)cc2)oc1N1CCOCC1,i,i,i,i,i,31.2
O=C(NC(NC(=S)Nc1ccccc1C(=O)O)C(Cl)(Cl)Cl)c1cccc([N+](=O)[O-])c1 (stereo unspecified),i,-79.4,i,i,i,i
CCC(C)NCCOCCOc1ccc(F)cc1 (stereo unspecified),i,-65.7,i,i,i,i
COc1ccc(CCNC(=O)c2cc(C(=O)c3cc(C)ccc3O)cn(CCc3ccc(OC)cc3)c2=O)cc1,i,i,i,i,i,30.7
C=CCOc1ccccc1CNCCCN1CCOCC1,i,-59.1,i,i,i,i
CCC1CCCCN1C(=O)CSc1nc(-c2ccc(OC)cc2)cc(C(F)(F)F)n1 (stereo unspecified),nt,nt,nt,nt,nt,i
Cc1ccc(/C=C/c2nc3ccccc3n2S(=O)(=O)c2cccc(Cl)c2)cc1,nt,nt,nt,nt,nt,i
CCn1nc(NC(C)=O)c2cc3ccc(C)cc3nc21,i,i,i,?,9.2µM,i
Cc1ccc(S(=O)(=O)Nc2nc3n(n2)C(c2ccc(F)cc2)C=C(c2ccccc2)N3)cc1 (stereo unspecified),nt,nt,nt,nt,nt,39
Cc1ccc(CNC(=O)c2ccc(N3CCC4(CC3)CC(c3ccccc3)=NO4)c(N)c2)cc1,i,i,i,i,i,33.8
Cc1ccc(Cn2c(=O)n(Cc3ccco3)c(=O)c3sc4ccccc4c32)cc1,nt,nt,nt,nt,nt,i
COc1ccc(-n2nc(C(=O)N3CCN(c4cccc(C)c4C)CC3)c3c4ccccc4n(C)c3c2=O)cc1Cl,nt,nt,nt,nt,nt,i
S=C(Nc1ccc(Cl)c(Cl)c1)NC1CCN(Cc2ccccc2)CC1,i,-55,i,i,i,i
O=C(Nc1ccc2nn(-c3ccc(F)cc3)nc2c1)c1cccc2c(Cl)cccc12,nt,nt,nt,nt,nt,i
CCCCCCSc1cccc(-c2nc3ccc(C)cn3c2NCc2ccccc2)c1,i,i,i,?,i,i
Oc1c(C(Nc2ccccn2)c2ccccn2)ccc2cccnc12 (stereo unspecified),i,i,i,i,i,i
Cc1ccccc1NC(=O)CC1SC(=O)N(c2ccccc2)C1=O (stereo unspecified),i,-91.9,i,?,i,i
COc1ccc(NC(=S)NC(NC(=O)c2cccc(C)c2)C(Cl)(Cl)Cl)c([N+](=O)[O-])c1 (stereo unspecified),i,-82.2,i,i,i,i
CCCCCCCCNCCS(=O)(=O)NCc1ccccc1,nt,-81.0,i,i,i,i
COC(=O)c1cc2ccccn2c2c(C(=O)OC)c(C(=O)OC)cc1-2,i,i,i,i,i,i
O=C(CCC1CCCC1)NNC(=O)c1cc2ccccc2cc1O,i,i,i,?,18.4µM,i
COc1ccc(CCNC(=O)C(=O)NCC(c2ccc3c(c2)OCO3)N2CCOCC2)cc1 (stereo unspecified),nt,nt,nt,nt,nt,i
CN1C[C@H]2c3ccccc3Oc3ccc(Cl)cc3[C@@H]2C1,nt,nt,nt,nt,nt,i
SMILES,Mm-Cpn inhibitor,D3 antag,PTAP TSG101 blk,Rango complex inh,Rango release inh,D3 ag
C#CCOc1ccc(/C=C2/C(=O)ON=C2C)cc1Cl,i,i,i,i,i,i
COc1cccc(CNC(=O)C(CC(C)C)NC(=O)c2ccccc2C)c1 (stereo unspecified),i,i,i,i,i,i
COc1ccc(Br)cc1CNc1ccc2[nH]c(=O)[nH]c2c1,i,i,i,i,i,i
Cc1ccc(CN2C3CCCC2CC(NC(=O)c2ccc(F)cc2)C3)cc1 (stereo unspecified),i,-88,i,i,i,i
CCOC(=O)C1(CCOc2ccccc2)CCN(Cc2ccc(-n3cccn3)cc2)CC1,i,-71,i,i,i,i
NC(=O)C1CCN(c2nc(-c3ccccc3)cs2)CC1,i,nt,nt,nt,nt,nt
O=C(CC1CCCC1)NNC(=O)c1ccccc1O,nt,i,nt,nt,nt,i
Cc1nc2c(=O)n(C)c(=O)[nH]c2n1Cc1ccccc1,i,-62,i,i,i,i
CCC(C)c1ccc(OCCN2CCCC2)cc1 (stereo unspecified),i,-77.7,i,i,i,i
COCC(C)NC(=O)CCS(=O)(=O)c1nc(-c2ccc(OC)cc2)cc(C(F)(F)F)n1 (stereo unspecified),i,-87,i,i,i,i
COc1ccc(/C=C/C(=O)c2ccccc2)c(OC)c1,i,i,i,?,?,i
O=S1(=O)C=CC(c2ccccc2)C1 (stereo unspecified),i,i,i,i,i,i
CCc1ccc2oc(C(=O)NCc3ccccc3)cc(=O)c2c1,nt,nt,nt,nt,nt,i
CC(C)(C)n1nnnc1C(c1ccncc1)N1CCN(C2CCCCC2)CC1 (stereo unspecified),i,i,i,i,i,i
CC(C)(C)c1ccc2oc(=O)cc(-c3cccc(-c4ccc(C(F)(F)F)cc4)c3)c2c1,i,i,i,i,i,i
COc1ccc(-c2sc3cc4c(cc3c2C#CCO)OCO4)cc1,i,i,i,?,i,i
CC1CCN(CCCCOc2ccc(C(=O)c3ccccc3)cc2)CC1,i,-75.2,i,i,i,i
C[C@@]12C(C[C@H](O)[C@@]34C[C@@H](CCC13)[C@@H](CO)C4=O)[C@](C)(C(=O)O)CC[C@@H]2O (stereo partly specified),nt,i,nt,nt,nt,i
CCc1ccc(NC(=O)CCCc2nnc3n(C(C)CC)c(=O)c4sccc4n23)cc1 (stereo unspecified),nt,nt,nt,nt,nt,i
CC1=C(C)CS(=O)N(S(=O)(=O)c2ccc(Cl)cc2)C1 (stereo unspecified),i,-88.4,i,i,i,i
O=C1CCc2cc(S(=O)(=O)NCc3ccccc3)cc3c2N1CC3,i,i,i,i,i,i
Cc1ccc(S(=O)(=O)C/N=C(/NC(=S)N(c2ccccc2)c2ccccc2)c2ccccc2)cc1,i,-55.6,i,i,i,i
